Measurements taken from PubChem BioAssay (NCATS).
Unmarked numbers belong to inactive results. Results filed as inconclusive are left out. Calls of active or inactive are those of the source. Unless noted, calls come from the whole dose curve; as a rule, active = well fitted curve in either direction with a large enough effect (not every such curve was filed as active); inconclusive = small, poorly fitted or top-dose-only effect, or another doubt; inactive = flat fitted curve, though single readings scatter.

Legend:
[1] = biological target: Lysosomal acid glucosylceramidase (Homo sapiens) (UniProt P04062); test: Glucocerebrosidase-p2 (AID 348; in the data active = potency below about 10 µM; note: potency is the fitted concentration of half-maximal effect); conditions: purified GBA, blue fluorogenic substrate, 40 min
Procedure, shortened: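 Compounds titrated from 0.6 nM upwards against 0.2 nM enzyme in pH 5.9 citric acid/KH2PO4, taurocholate, tween-20; blue fluorogenic substrate 80 uM, 40 min room temperature, stopped and read Ex 365/Em 440 for AC50.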

[2] = AP1 Signaling Pathway (AID 357); conditions: ME-180 AP-1-bla reporter, EGF-induced, beta-lactamase ratio, 5 h; at 7.69 µM (top of the series) unless noted;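 note: ME-180 reporter cells stimulated with EGF at its EC50 level; % is set by controls: 0 for no effect and ±100 for the full control effect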
Procedure, shortened: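 A ratiometric CCF4 readout (405 nm excitation; 460 and 530 nm emission) quantified AP-1-driven beta-lactamase in ME-180 cells after 5 h with compound and EC50 EGF; AC50 values were derived for activators and inhibitors.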

[3] = biological target: Cytochrome P450 1A2 (Homo sapiens) (UniProt P05177); test: p450-cyp1a2 (AID 410; calls by dose curve; note: potency is the fitted concentration of half-maximal effect;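 for activity change, negative = inhibition: -100% = full effect of reference inhibitor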); conditions: recombinant CYP1A2, luciferin-ME demethylation, luminescence; series mostly up to 11.4 µM
Procedure, shortened: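 Human CYP1A2 (20nM) demethylated Luciferin-ME at its Km (100uM) in 100mM KPO4. After 10 min compound preincubation, NADPH regeneration ran the reaction 60 min at room temperature. Luciferin was read by luminescence, normalized to 57 uM furafylline.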

[4] = NFAT Signaling Pathway (AID 444); conditions: Jurkat NFAT-bla M1, carbachol, beta-lactamase ratio, 5 h; at 7.69 µM (top of the series) unless noted;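 note: carbachol stimulus at about its EC50 of 1 µM final; % is set by controls: 0 for no effect and ±100 for the full control effect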
Procedure, shortened: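 Jurkat cells carrying an NFAT-driven β-lactamase reporter and co-transfected muscarinic M1 receptor were treated with compound plus carbachol (1 uM final, an EC50 level) for 5 h at 37 °C. CCF4 loading followed for 1 h at RT; 460/530 nm ratio gave %activity.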

[5] = Stat Signaling Pathway (AID 446); conditions: ME-180 SIE beta-lactamase reporter, IL-6 stimulated, 5 h; at 7.69 µM (top of the series) unless noted;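 note: ME-180 cervical cancer cells given 40 pM IL-6 alongside compound; SIE-controlled beta-lactamase reporter measured as 460/530 nm FRET emission ratio; % is set by controls: 0 for no effect and ±100 for the full control effect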
Procedure, shortened: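 Screening format detects activators and inhibitors alike: ME-180 SIE-bla cells stimulated at 40 pM IL-6 for 5 hrs with compound, then dual-emission beta-lactamase read at 405 nm excitation.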

[6] = biological target: Glucocorticoid receptor (Homo sapiens) (UniProt P04150); test: GR-GFP Redistribution (AID 450;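 active = compounds whose dose series gives a full or clear partial fitted curve of increased nuclear translocation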; note: potency is the fitted concentration of half-maximal effect); conditions: U2OS GR-GFP nuclear translocation, laser cytometry, 2 h
[7] = biological target: Glucocorticoid receptor (Homo sapiens) (UniProt P04150); test: GR-EFC Redistribution (AID 451; calls by dose curve; note: potency is the fitted concentration of half-maximal effect); conditions: CHO-K1 GR-EFC translocation, beta-gal luminescence, 2 h
Procedure, shortened: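 CHO-K1 cells stably expressing nuclear-localized β-gal enzyme acceptor and GR fused C-terminally to the enzyme donor fragment; ligand-driven nuclear translocation restores β-gal by complementation. Compounds titrated up to 46 uM final, 2 h at 37 °C; luminescence read.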

[8] = biological target: Mitogen-activated protein kinase 10 (Mus musculus) (UniProt Q61831); test: JNK3 AlphaScreen Assay (AID 530); conditions: JNK3 lysate, c-Jun phosphorylation; series mostly up to 11.4 µM;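 note: kinase came from lysate of stimulated human HepG2 cells; signal reports phosphorylation of biotinylated GST-cJun 1-79 at Ser73 with 10 µM ATP; % is set by controls: 0 for no effect and ±100 for the full control effect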
Procedure, shortened: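 JNK3 came from HepG2 lysates pre-activated with IL-1beta and TNF-alpha and phosphorylated biotinylated GST-cJun (1-79) at 10 uM ATP, pH 7.6, room temperature. Compounds were titrated. AlphaScreen signal used anti-phospho-cJun (Ser73) antibody.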

[9] = biological target: 3',5'-cyclic-AMP phosphodiesterase 4B (Homo sapiens) (UniProt Q07343); test: qHTS Assay for Inhibitors of PDE-IV (AID 607; active = well fitted activation curve with a large enough effect in the main read-out, with a control signal flat, not every such curve was filed as active; note: % of control where 0% means no effect); conditions: HEK293 ACTOne CNG channel cells, membrane potential fluorescence; series mostly up to 22.9 µM
Procedure, shortened: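 The readout is membrane depolarisation from a cAMP-sensing CNG channel, detected with a potential dye at ex 535/em 590. Cells were HEK293-derived (endogenous PDE-IV) at 1000 cells/well, titrated up to 22.9 uM final.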

Chain of 3',5'-cyclic-AMP phosphodiesterase 4B (Homo sapiens) (Q07343 whole entry, looked up): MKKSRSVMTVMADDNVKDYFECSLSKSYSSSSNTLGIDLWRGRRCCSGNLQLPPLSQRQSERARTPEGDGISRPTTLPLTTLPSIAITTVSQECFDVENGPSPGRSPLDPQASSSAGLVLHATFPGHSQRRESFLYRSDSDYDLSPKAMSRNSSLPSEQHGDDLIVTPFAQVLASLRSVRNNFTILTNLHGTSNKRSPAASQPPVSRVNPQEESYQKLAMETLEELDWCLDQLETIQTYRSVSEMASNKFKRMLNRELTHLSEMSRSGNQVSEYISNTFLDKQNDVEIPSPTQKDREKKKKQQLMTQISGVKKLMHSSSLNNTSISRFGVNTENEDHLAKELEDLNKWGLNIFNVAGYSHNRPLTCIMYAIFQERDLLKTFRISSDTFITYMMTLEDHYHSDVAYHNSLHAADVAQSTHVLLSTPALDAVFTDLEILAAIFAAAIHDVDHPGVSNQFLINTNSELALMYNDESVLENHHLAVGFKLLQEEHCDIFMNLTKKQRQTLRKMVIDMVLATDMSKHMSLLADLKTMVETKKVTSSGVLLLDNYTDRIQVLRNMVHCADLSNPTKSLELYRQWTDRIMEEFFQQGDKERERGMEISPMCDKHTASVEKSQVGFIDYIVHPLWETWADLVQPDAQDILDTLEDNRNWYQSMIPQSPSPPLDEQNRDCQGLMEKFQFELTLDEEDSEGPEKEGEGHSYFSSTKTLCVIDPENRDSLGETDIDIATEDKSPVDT
Chain of Glucocorticoid receptor (Homo sapiens) (P04150 whole entry, looked up, the tested form may be a part): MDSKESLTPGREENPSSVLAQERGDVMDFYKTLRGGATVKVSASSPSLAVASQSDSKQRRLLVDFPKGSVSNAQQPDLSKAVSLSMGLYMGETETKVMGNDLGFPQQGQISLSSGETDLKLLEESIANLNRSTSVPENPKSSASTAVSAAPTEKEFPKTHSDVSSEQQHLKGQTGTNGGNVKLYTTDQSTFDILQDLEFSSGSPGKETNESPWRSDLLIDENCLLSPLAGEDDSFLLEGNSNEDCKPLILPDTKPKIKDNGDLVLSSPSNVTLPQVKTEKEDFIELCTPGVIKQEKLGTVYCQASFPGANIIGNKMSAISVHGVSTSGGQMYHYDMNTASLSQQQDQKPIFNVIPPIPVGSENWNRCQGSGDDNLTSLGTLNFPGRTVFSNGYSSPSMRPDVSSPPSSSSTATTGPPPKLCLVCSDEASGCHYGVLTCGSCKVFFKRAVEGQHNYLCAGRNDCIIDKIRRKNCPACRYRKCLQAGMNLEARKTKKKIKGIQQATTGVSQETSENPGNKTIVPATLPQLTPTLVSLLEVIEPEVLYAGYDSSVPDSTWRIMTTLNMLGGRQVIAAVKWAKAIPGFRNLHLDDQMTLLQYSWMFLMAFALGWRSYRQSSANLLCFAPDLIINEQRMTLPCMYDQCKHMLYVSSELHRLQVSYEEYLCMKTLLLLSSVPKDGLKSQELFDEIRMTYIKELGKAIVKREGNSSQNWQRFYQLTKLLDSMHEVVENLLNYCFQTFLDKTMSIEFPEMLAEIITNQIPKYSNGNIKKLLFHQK
Chain of Cytochrome P450 1A2 (Homo sapiens) (P05177 whole entry, looked up): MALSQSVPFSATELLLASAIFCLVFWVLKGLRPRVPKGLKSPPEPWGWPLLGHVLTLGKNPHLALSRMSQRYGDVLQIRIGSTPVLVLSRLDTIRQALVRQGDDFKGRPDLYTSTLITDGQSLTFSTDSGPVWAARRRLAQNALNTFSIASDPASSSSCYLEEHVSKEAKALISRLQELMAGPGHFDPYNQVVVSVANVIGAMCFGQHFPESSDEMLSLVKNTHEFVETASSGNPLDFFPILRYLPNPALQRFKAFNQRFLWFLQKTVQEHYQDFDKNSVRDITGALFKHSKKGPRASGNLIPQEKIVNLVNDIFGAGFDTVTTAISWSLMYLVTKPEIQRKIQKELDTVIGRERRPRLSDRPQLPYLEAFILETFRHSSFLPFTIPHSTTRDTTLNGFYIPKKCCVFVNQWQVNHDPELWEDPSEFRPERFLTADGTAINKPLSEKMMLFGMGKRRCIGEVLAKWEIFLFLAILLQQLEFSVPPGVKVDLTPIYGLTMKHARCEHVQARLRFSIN
Chain of Lysosomal acid glucosylceramidase (Homo sapiens) (P04062 whole entry, looked up): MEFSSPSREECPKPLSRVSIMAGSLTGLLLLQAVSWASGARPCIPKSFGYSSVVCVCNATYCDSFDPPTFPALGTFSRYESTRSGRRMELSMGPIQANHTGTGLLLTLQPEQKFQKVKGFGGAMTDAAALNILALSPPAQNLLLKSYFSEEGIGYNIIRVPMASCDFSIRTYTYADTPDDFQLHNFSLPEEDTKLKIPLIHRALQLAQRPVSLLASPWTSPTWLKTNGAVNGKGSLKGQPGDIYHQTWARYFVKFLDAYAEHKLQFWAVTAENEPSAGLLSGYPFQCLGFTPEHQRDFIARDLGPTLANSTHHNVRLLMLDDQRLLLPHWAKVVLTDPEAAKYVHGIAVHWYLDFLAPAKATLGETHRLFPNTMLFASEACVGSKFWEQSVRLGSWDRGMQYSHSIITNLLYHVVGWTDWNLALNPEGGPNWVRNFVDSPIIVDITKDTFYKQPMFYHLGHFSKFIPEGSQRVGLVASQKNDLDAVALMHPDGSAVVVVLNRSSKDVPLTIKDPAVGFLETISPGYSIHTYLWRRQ

Structure (SMILES) | Potency [1] | activity change, negative = inhibition [2] | Potency [3] | activity change, negative = inhibition [4] | activity, negative = inhibition [5] | Potency [6] | Potency [7] | Potency [8] | Potency [9] | activity change, negative = inhibition [3]
C[C@H]1CN(CCO)CCN1c1ccccc1 | > 11.4 µM | 11.5% | inactive | -5.83% | 7.5% | > 46 µM | > 9.22 µM | inactive | inactive | 
Cc1ccc(NC(=O)c2ccccc2C(=O)O)cc1C | > 11.4 µM | -1.74% | 3.98 µM (active) | -27.9% | -5.42% | > 46 µM | > 9.22 µM | inactive | inactive | 
O=C(O)c1cc(=O)[nH]c(=S)[nH]1 | > 11.4 µM | -9.52% |  | 5.67% | 6.7% | > 46 µM | > 9.22 µM | inactive | inactive | -10.7% [at 2.29 µM]
O=C(O)c1ccccc1C(=O)Nc1cc2c(cc1Br)-c1ccccc1C2=O | > 11.4 µM | -2.84% | 0.631 µM (active) | 10.3% | -5.27% | > 46 µM | > 9.22 µM | inactive | inactive | 
O=S(=O)(O)c1cc(N=[N+]([O-])c2cc(S(=O)(=O)O)c3ccccc3c2)cc2ccccc12 | > 11.4 µM | 5.38% | 1.26 µM (active) | 8.26% | -2.62% | > 46 µM | > 9.22 µM | inactive | inactive | 
CC1=CC(=O)CC(C)(C)[C@]1(O)/C=C\C(C)=C\C(=O)O | > 11.4 µM | 2.59% | inactive | -29.1% | 2.83% | > 46 µM | > 9.22 µM | inactive | inactive | 
CN(C)c1ccc(C2N([C@H](C#N)c3ccc(N(C)C)cc3)CCCN2[C@@H](C#N)c2ccc(N(C)C)cc2)cc1 (some centres undefined) | > 11.4 µM | 0.74% | 5.01 µM (active) | -11.3% | 6.93% | > 46 µM | > 9.22 µM | inactive | inactive | 
Nc1ccccc1CCCC(=O)O | > 11.4 µM | -5.22% | inactive | 0.568% | 4.31% | > 46 µM | > 9.22 µM | inactive | inactive | 
COc1cc2ccc([C@H](C)NCC#N)cc2cc1OC | > 11.4 µM | -11.4% | 0.501 µM (active) | 9.37% | -0.292% | > 46 µM | > 9.22 µM | inactive | inactive | 
O=C(O)c1nnsc1COCc1ccccc1 | > 11.4 µM | 6.35% | inactive | 6.97% | 12.4% | > 46 µM | > 9.22 µM | inactive | inactive | 
CN(C)CCCn1cnc2cc(Cl)c(Cl)cc21 | > 11.4 µM | 1.9% |  | -23.5% | 11.7% | > 46 µM | > 9.22 µM | inactive | inactive | -20% [at 2.29 µM]
Cc1nc2ccccc2nc1-c1ccc(N=[N+]([O-])c2ccc(-c3nc4ccccc4nc3C)cc2)cc1 | > 11.4 µM | 6.31% | 6.31 µM (active) | -3.33% | -5.62% | > 46 µM | > 9.22 µM | inactive | inactive | 
c1ccc(CCNc2ccccn2)nc1 | > 11.4 µM | -8.73% | 5.01 µM (active) | 2.35% | -1.9% | > 46 µM | > 9.22 µM | inactive | inactive | 
O=CN1CCN(C[C@H](O)CN2CCCCC2)CC1 | > 11.4 µM | 9% |  | -4.36% | 8.12% | > 46 µM | > 9.22 µM | inactive | inactive | -17.6% [at 2.29 µM]
Cc1[nH]c2ccccc2c1-c1cc(-c2cc(-c3c(C)[nH]c4ccccc34)nc(N)n2)nc(N)n1 | > 11.4 µM | -6.63% | 0.398 µM (active) | 1.59% | -4.41% | > 46 µM | > 9.22 µM | inactive | inactive | 
NC(=O)NC(=O)[C@H]1CCCC[C@@H]1C(=O)O | > 11.4 µM | 7.05% | inactive | -5.46% | 17.8% | > 46 µM | > 9.22 µM | inactive | inactive | 

Structure (SMILES) | Potency [1] | activity change, negative = inhibition [2] | Potency [3] | activity change, negative = inhibition [4] | activity, negative = inhibition [5] | Potency [6] | Potency [7] | Potency [8] | Potency [9] | activity change, negative = inhibition [3]
O=C(O)c1cccc(SSc2cccc(C(=O)O)c2)c1 | > 11.4 µM | 0.262% | 5.01 µM (active) | 17.5% | -14.5% | > 46 µM | > 9.22 µM | inactive | inactive | 
Cn1c(=O)c2[nH]c(COCc3nc4c([nH]3)c(=O)n(C)c(=O)n4C)nc2n(C)c1=O | > 11.4 µM | 6.66% |  | 5.77% | -2.27% | > 46 µM | > 9.22 µM | inactive | inactive | 4.5% [at 2.29 µM]
Oc1cc(O)c2c(c1)O[C@@H](c1ccc(O)c(O)c1)[C@H](O[C@@]1(c3cc(O)c(O)c(O)c3)Oc3cc(O)cc(O)c3[C@H](O)[C@@H]1O)C2 | > 11.4 µM | 9.41% | inactive | 13.8% | -22.3% | > 46 µM | > 9.22 µM | inactive | inactive | 
Cc1nc(CN2CCCCC2)c(O)c(=O)[nH]1 | > 11.4 µM | -7.91% | inactive | 12.6% | -9.62% | > 46 µM | > 9.22 µM | inactive | inactive | 
C[C@@H](N)[C@@H](C)Cc1ccccc1 | > 11.4 µM | 10.1% | inactive | 6.03% | 15.9% | > 46 µM | > 9.22 µM | inactive | inactive | 
Oc1cccnc1CN1CCCCC1 | > 11.4 µM | -3.72% | inactive | 11.7% | 16.8% | > 46 µM | > 9.22 µM | inactive | inactive | 
O=C(O)[C@H]([C@H]1NCCS1)N1C(=O)c2ccccc2C1=O | > 11.4 µM | 20.1% | 5.01 µM (active) | 8.05% | 3.15% | > 46 µM | > 9.22 µM | inactive | inactive | 
COc1ccc(CN[C@H](C)C(=O)O)cc1 | > 11.4 µM | -9.23% | inactive | -12% | 2.1% | > 46 µM | > 9.22 µM | inactive | inactive | 
Nc1ncnc2c1ncn2C[C@@H](O)C(=O)O | > 11.4 µM | 8.44% | inactive | 2.36% | -0.0646% | > 46 µM | > 9.22 µM | inactive | inactive | 
N[C@@H](CSC(=O)c1ccccc1)C(=O)O | > 11.4 µM | -5.26% | inactive | 3.72% | 4.69% | > 46 µM | > 9.22 µM | inactive | inactive | 
Cc1ccc(-[n+]2cc(=O)o[nH]2)cc1 | > 11.4 µM | 4.74% | 3.98 µM (active) | -24.7% | 12.6% | > 46 µM | > 9.22 µM | inactive | inactive | 
Cc1ccnc(NS(=O)(=O)c2ccc(N=[N+]=[N-])cc2)n1 | > 11.4 µM | -2.39% | inactive | 4.09% | 1.25% | > 46 µM | > 9.22 µM | inactive | inactive | 
O=C(O)CCC(=O)c1ccc(Cl)cc1 | > 11.4 µM | 11.6% | inactive | -7.55% | 17.9% | > 46 µM | > 9.22 µM | inactive | inactive | 
O=C(O)CCCSc1ccccc1 | > 11.4 µM | -2.81% | inactive | -1.05% | 4.11% | > 46 µM | > 9.22 µM | inactive | inactive | 
Nc1ncnc2c1ncn2[C@H]1O[C@@H](C(=O)OCCO)[C@@H](O)[C@H]1O | > 11.4 µM | 1.75% | inactive | 21.4% | 25.7% | > 46 µM | > 9.22 µM | inactive | inactive | 
